# Several values for one entry are separate records, joined by “and”; a condition that tells them apart may be missing. Equal values may be shown once. Inconclusive results are not listed. More than one record can exist for a structure, and the calls need not agree. Activity calls are given as the source filed them. The calls were made as follows, unless noted: active = hit-call score of the fitted dose curve at least 0.9, where 1 is the maximum; inconclusive = response in the unintended direction; inactive = score below 0.9.
# Tested on: Thyroperoxidase (TPO), gene 54314
# Experiment: CCTE_Simmons_AUR_rTPO: CCTE's Amplex UltraRed Assay for Thyroperoxidase (TPO) Inhibition, Simmons Lab (AID 2283662);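 as to AC50: potency for loss of signal meaning inhibition of peroxidase activity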
# How it was run: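 Rat thyroid microsomes (5 ug protein) with 25 uM Amplex UltraRed and 300 uM H2O2 in 200 mM phosphate buffer, 30 min at 37C in dark; fluorescence 544/590 nm. Eight concentrations, 5 nM–87.5 uM final, 0.5% DMSO, triplicate biological replicates.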
SMILES,outcome,AC50
CC1=CCC(=C(C)C)CC1,inactive,–
O=Cc1ccccc1O,inactive,–
O=C(O)C1=NN(c2ccc(S(=O)(=O)O)cc2)C(=O)C1,–,36.4 µM (active)
O=c1cc[nH]cc1,inactive,–
CN(C)C(=O)Nc1ccccc1,–,43.8 µM (active)
c1ccc2scnc2c1,–,56 µM (active) and 16.7 µM (active)

# Tested on: not listed separately
# Experiment: STM_H9_OrnCyssISnorm_ratio: Stemina devTOX quickPredict H9 human embryonic stem cell (hESC)-based Assay for Ornithine (ORN):Cystine (CYSS) Ratio (AID 2283714)
# How it was run: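 Undifferentiated H9 hESCs were exposed to compound for 72h with media and chemical replaced every 24h. Final 24-h conditioned media were deproteinized and analysed by UPLC-HRMS. ORN and CYSS peak areas were normalized to C13 internal standards and the ratio taken versus 0.1% DMSO.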
SMILES,outcome,AC50
CCCCN(CCO)CCO,inactive,–
O=C1CCCCCCCCCCCC(=O)OCCO1,–,13.2 µM (active)
CCOC(=O)C=Cc1ccccc1,–,24.8 µM (active)
CC(=O)C1=C(C)[C@@H]2C[C@@]3(C1)[C@H](C)CC[C@H]3C2(C)C,inactive,–

# Read-out: not listed separately
# Experiment: CEETOX_H295R_MTT_cell_viability: Viability Assessment in the CeeTox HT-H295R MTT Assay (AID 2283718; active = hit-call score of the fitted dose curve at least 0.9, where 1 is the maximum; inactive = score below 0.9;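 as to AC50: curve fitted both ways so AC50 may mark viability loss or gain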)
# How it was run: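 H295R cells prestimulated 48 h with 10 uM forskolin, then exposed 48 h to test chemical (0.1% DMSO final). Viability by MTT (0.5 mg/ml, 4 h, 37 C), absorbance 570/650 nm; percent change versus DMSO, bidirectional fit.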
SMILES,outcome,AC50
CCCCCCCCCCCCN1CCOCC1,inactive,–
COC(=O)C(C)Oc1ccc(Oc2ncc(C(F)(F)F)cc2Cl)cc1 (centres undefined),inactive,–
CC(=N[Si](C)(C)C)O[Si](C)(C)C,inactive,–
c1coc(CNc2ncnc3nc[nH]c23)c1,inactive,–
CCCCCC1C(=O)CCC1CC(=O)OC (centres undefined),inactive,–
O=C(OCc1ccccc1)c1ccccc1O,inactive,–
COC(=O)c1cccc(C(=O)OC)c1,inactive,–
CC=CC(=O)C1=C(C)C=CCC1(C)C,inactive,–
COc1cc(OC)c2ccc(=O)oc2c1,inactive,–
OCCCO,inactive,–
CCCCCC(=O)O[C@]1(C(C)=O)CC[C@H]2[C@@H]3CCC4=CC(=O)CC[C@]4(C)[C@H]3CC[C@@]21C,–,13.4 µM (active)
OCC=Cc1ccccc1,inactive,–
CCCCCCCCCCOC(=O)c1ccccc1C(=O)OCCCCCCCC,inactive,–
CC(=O)c1ccc2ccccc2c1,inactive,–
CC(=O)C1=C(C)[C@@H]2C[C@@]3(C1)[C@H](C)CC[C@H]3C2(C)C,–,50 µM (active)
c1ccc(OCCOc2ccccc2)cc1,inactive,–
COc1ccc2[nH]cc(CCNC(C)=O)c2c1,inactive,–

# Target: Luciferin 4-monooxygenase (Photinus pyralis) (UniProt P08659)
# Sequence (P08659 whole entry, looked up): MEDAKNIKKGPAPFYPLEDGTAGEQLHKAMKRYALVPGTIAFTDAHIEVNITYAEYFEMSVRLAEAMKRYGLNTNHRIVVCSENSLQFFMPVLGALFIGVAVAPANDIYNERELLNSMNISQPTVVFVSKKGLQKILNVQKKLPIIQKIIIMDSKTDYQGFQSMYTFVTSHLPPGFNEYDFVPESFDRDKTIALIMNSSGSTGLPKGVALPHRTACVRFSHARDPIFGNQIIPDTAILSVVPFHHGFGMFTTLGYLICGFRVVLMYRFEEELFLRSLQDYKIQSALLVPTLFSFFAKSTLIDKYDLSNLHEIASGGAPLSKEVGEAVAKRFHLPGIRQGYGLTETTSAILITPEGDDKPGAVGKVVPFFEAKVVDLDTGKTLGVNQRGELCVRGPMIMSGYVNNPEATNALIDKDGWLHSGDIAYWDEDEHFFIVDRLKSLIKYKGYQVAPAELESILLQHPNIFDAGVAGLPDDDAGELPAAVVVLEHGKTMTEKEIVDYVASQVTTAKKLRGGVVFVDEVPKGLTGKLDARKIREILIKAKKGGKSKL
# Experiment: CCTE_Simmons_QuantiLum_inhib_2: CCTE's Firefly Luciferase Inhibition Assay, Simmons Lab (AID 2283767);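 as to AC50: potency for inhibitors that lower luciferase luminescence relative to DMSO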
# How it was run: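 Counter-screen for nonspecific enzyme inhibition: purified firefly luciferase incubated 30 min at 37C with chemicals up to 87.5 uM final, then luminescence measured after luciferin/dATP injection; activity fitted against DMSO baseline.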
SMILES,outcome,AC50
CC1=CCC(=C(C)C)CC1,inactive,–
O=Cc1ccccc1O,inactive,–
O=C(O)C1=NN(c2ccc(S(=O)(=O)O)cc2)C(=O)C1,inactive,–
O=c1cc[nH]cc1,inactive,–
CN(C)C(=O)Nc1ccccc1,inactive,–
c1ccc2scnc2c1,inactive,31.7 µM (active)
